# From PubChem BioAssay (NCATS)
# Records with an inconclusive call do not appear. The source made the active and inactive calls. Calls come from the whole dose curve; as a rule, active = well fitted inhibition curve with a large enough effect; inconclusive = small, poorly fitted or top-dose-only effect; inactive = no such curve, though single readings can be large or run the other way.
# Assay: Primary qHTS for inhibitors of La Crosse Virus (LACV) - induced cell death in SH-SY5Y cells (AID 1508616);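 note: top concentration of the series differs between compounds; higher means more rescue of cells from virus-induced death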
# Conditions: SH-SY5Y LACV cytopathicity rescue, ATP luminescence, 6 d; series mostly up to 4.29 µM
# Procedure, shortened: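 SH-SY5Y cells (6000/well) plated 24 h, then given compounds by pin transfer and LACV at 0.01 MOI for 6 days at 37C. Viability measured by ATPLite luminescence, normalized to infected DMSO and uninfected DMSO.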
row,Structure (SMILES),outcome
1,CCCOC(=O)c1ccccc1,inactive
2,CN(C)CCCO[C@@H]1[C@H]2OC(C)(C)O[C@H]2O[C@@H]1C(O)CO (some centres undefined),inactive
3,COc1ccccc1O,inactive
4,CC12CCC(CC1)C(C)(C)O2,inactive
5,O=C(O)CC(O)C(=O)O (centres undefined),inactive
6,CC1(C)OC(=O)NC1=O,inactive
7,CC[C@@]1(c2ccccc2)NC(=O)N(C)C1=O,inactive
8,O=Cc1ccccc1C=O,inactive
9,CC1(C)S[C@@H]2[C@H](NC(=O)Cc3ccccc3)C(=O)N2[C@H]1C(=O)O (tested in a mixture with another compound),inactive
10,Oc1ccc(C(O)CNCCCCCCNCC(O)c2ccc(O)c(O)c2)cc1O (centres undefined),inactive
11,CC/C=C(\C(=O)N[C@@H]1C(=O)N2C(C(=O)OCOC(=O)C(C)(C)C)=C(COC(N)=O)CS[C@H]12)c1csc(N)n1,inactive
12,N[C@@H](CSCCCO)C(=O)O,inactive
13,CCOC(=O)[C@H](CCc1ccccc1)N[C@@H](C)C(=O)N1C(=O)N(C)C[C@H]1C(=O)O,inactive
14,CCCCN(CCCC)CCCOC(=O)c1ccc(N)cc1,inactive
15,CCOc1ccc2ccccc2c1C(=O)N[C@@H]1C(=O)N2[C@@H]1SC(C)(C)[C@@H]2C(=O)O,inactive
16,CN1CCOC(c2ccccc2)c2ccccc2C1 (centres undefined),inactive
17,C[C@@H]1CCN(C(=O)[C@H](CCCN=C(N)N)NS(=O)(=O)c2cccc3c2NC[C@H](C)C3)[C@@H](C(=O)O)C1,inactive
18,COc1cc(C(=O)N2CCOCC2)cc(OC)c1OC,inactive
19,O=C1OC(OC(=O)c2cccnc2Nc2cccc(C(F)(F)F)c2)c2ccccc21 (centres undefined),inactive
